Source: PubChem BioAssay
CHT PAM: human CHT allosteric activation | B-score at 10 µM | AID 488977 | hit rate 0.49% among 310,000 | Q9GZV3 | CHT-expressing cells, membrane potential dye, choline EC20; stronger effect = higher value; LV-AA mutant CHT in HEK293 cells;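 active = initial fluorescence not abnormally high and integrated response B-score, plate-corrected, over 3 SD above library mean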
Target sequence (Q9GZV3 whole entry, looked up): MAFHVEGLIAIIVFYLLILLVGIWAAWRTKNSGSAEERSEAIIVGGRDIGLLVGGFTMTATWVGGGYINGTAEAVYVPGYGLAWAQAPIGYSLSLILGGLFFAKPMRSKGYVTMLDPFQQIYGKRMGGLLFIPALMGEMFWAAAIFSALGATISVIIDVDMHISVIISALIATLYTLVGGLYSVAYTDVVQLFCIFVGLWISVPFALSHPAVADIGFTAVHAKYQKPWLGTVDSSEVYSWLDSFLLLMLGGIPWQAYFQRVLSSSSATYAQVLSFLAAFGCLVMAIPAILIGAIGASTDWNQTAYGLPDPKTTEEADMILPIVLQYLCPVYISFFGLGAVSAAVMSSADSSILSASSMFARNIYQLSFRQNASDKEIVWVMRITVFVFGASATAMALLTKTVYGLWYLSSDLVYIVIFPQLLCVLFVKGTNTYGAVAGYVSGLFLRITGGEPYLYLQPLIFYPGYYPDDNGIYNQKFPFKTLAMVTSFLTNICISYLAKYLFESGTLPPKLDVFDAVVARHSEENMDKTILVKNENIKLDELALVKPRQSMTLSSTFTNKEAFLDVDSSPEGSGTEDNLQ
A1 inh: inhibitors of the anti-apoptotic protein A1, read as caspase activation; MEF A1-2A-BIM cells, Caspase-Glo 3/7 luminescence, 3 h; percent of clofoctol response, vehicle zero; caspase activation, % (test concentration not listed); hit rate 0.066% among 330,000; AID 2462;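 active = over half of replicate activation scores above 10%, or exactly half above 10 with the replicate mean above 10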
NALP1 yeast inh: NALP1 inhibition; S. cerevisiae NALP1/ASC/caspase-1 growth, X-gal OD620, 72 h; inhibition, % at 10 µM; hit rate 0.61% among 280,000; AID 2071; in the data active = inhibition mostly above about 24%, no sharp cut-off; inactive = mostly below about 32%
CHT block: human CHT choline transport inhibition; CHT-expressing cells, membrane potential dye, choline response; stronger effect = lower value; B-score at 10 µM; hit rate 0.86% among 310,000; AID 488975;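 active = B-score over 3 SD under the library average, and starting fluorescence ratio not unusually high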;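 also: choline stimulus applied at its EC90 after an EC20 pre-addition; B-score computed on integrated fluorescence ratio after choline addition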
SUMO Mot1 rescue: inhibitors of SUMOylation pathway: yeast Mot1-301 growth rescue. S. cerevisiae Mot1-301 growth rescue, ATP luminescence, 38.5C; percent above DMSO median, 100 means doubled. growth rescue, % at 18.8 µM. hit rate 1% among 320,000. AID 2716;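 active = every valid replicate shows activation above 250% relative to neutral control wells; inactive = the rest, any valid replicate at or below 250%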;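 also: OY570 slx delta 5 strain wells were the positive control but not used for scaling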
NLRP3 yeast inh: blocks the NALP3 inflammasome reconstituted in yeast. AID 2825. inhibition, % at 10 µM. hit rate 0.39% among 330,000. Yeast reconstituted NLRP3/ASC/caspase-1, beta-gal luminescence, 24 h;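 active = inhibition of 50% or more; inactive = inhibition below 50%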;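 also: plate controls were induced DMSO wells for no effect and uninduced yeast grown without galactose for full effect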
Yeast Mot1 SUMO: SUMO pathway inhibitors in yeast Mot1-301 growth; growth activity, percent, % at 42 µM; S. cerevisiae Mot1-301 galactose growth, ATP luminescence, 24 h; -100 = growth of slx-deleted rescue strain; 2,300 tested, under 10 active; AID 493004; shares compounds with SUMO Mot1 rescue;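 active = Signal drops as the depositor expects, and the fitted half-maximal dose is no more than ten times the top valid tested dose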;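 also: more negative values mean stronger growth rescue toward the control strain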
Active calls of the source: *. A selection: hits, their analogues and other compounds. The true share with any hit is near 3%.

What do the screens show for `CN1c2ccccc2-c2nc3ccccc3n2C1c1ccncc1` (centres undefined)?
CHT PAM: inactive; A1 inh: -1; NALP1 yeast inh: 10; CHT block: inactive; SUMO Mot1 rescue: 635*; NLRP3 yeast inh: 11; Yeast Mot1 SUMO: 0

What do the screens show for `Cc1cc(C)cc(N2C(=O)CC(Sc3ncn[nH]3)C2=O)c1` (centres undefined)?
CHT PAM: inactive; A1 inh: 0; NALP1 yeast inh: 58*; CHT block: inactive; SUMO Mot1 rescue: 452*; NLRP3 yeast inh: 29; Yeast Mot1 SUMO: -2

How did CCc1ccc(-c2cc(C(=O)O)c3ccccc3n2)s1 do in these assays?
CHT PAM: inactive; A1 inh: -10; NALP1 yeast inh: 4; CHT block: inactive; SUMO Mot1 rescue: -7; NLRP3 yeast inh: -13

What do the screens show for `COCCn1c(SCC(=O)NCc2cccs2)nnc1-c1ccc(OC)cc1`?
CHT PAM: inactive; A1 inh: 0; NALP1 yeast inh: 1; CHT block: inactive; SUMO Mot1 rescue: 916*; NLRP3 yeast inh: 6; Yeast Mot1 SUMO: -1

How did CCCOc1ccccc1C1NC(=O)NC(C)=C1C(=O)OCCOCC (centres undefined) do in these assays?
CHT PAM: inactive; A1 inh: 0; NALP1 yeast inh: -9; CHT block: inactive; SUMO Mot1 rescue: 565*; NLRP3 yeast inh: -2; Yeast Mot1 SUMO: 1

How did O=S(=O)(c1cccc(Br)c1)N1CCN(C(=S)NCC2CCCO2)CC1 (centres undefined) do in these assays?
CHT PAM: inactive; A1 inh: 1; CHT block: inactive; SUMO Mot1 rescue: 0; NLRP3 yeast inh: 3

How did Cc1nn(CC(=O)Nc2ccc(S(N)(=O)=O)cc2)c(=O)c2ccccc12 do in these assays?
CHT PAM: inactive; A1 inh: -2; NALP1 yeast inh: 22; CHT block: inactive; SUMO Mot1 rescue: -9; NLRP3 yeast inh: 17

What do the screens show for `Cc1cc(F)ccc1S(=O)(=O)Nc1ccccc1C(=O)Nc1ccc2[nH]c(=O)[nH]c2c1`?
CHT PAM: inactive; A1 inh: 0; CHT block: inactive; SUMO Mot1 rescue: 370*; NLRP3 yeast inh: 8; Yeast Mot1 SUMO: 0

What do the screens show for `Cc1ccc(C(=O)NC(NC(=O)c2ccc(C)cc2)C(Cl)Cl)cc1`?
CHT PAM: inactive; A1 inh: -1; NALP1 yeast inh: 37; CHT block: inactive; SUMO Mot1 rescue: 378*; NLRP3 yeast inh: 28; Yeast Mot1 SUMO: 0

Results for Cc1nnc(SCC(=O)Nc2cccc([N+](=O)[O-])c2)n1CC1CCCO1 (centres undefined) ?
CHT PAM: inactive; A1 inh: 1; NALP1 yeast inh: 12; CHT block: inactive; SUMO Mot1 rescue: 19; NLRP3 yeast inh: 2

How did O=C(c1cc(Cl)c(=O)n(Cc2ccc(Cl)cc2)c1)N1CCOCC1 do in these assays?
CHT PAM: inactive; A1 inh: 0; NALP1 yeast inh: 10; CHT block: inactive; SUMO Mot1 rescue: 658*; NLRP3 yeast inh: 5; Yeast Mot1 SUMO: 0

Results for NC(=O)CC(NC(=S)NCc1ccccc1)C(=O)O (centres undefined) ?
CHT PAM: inactive; A1 inh: 1; NALP1 yeast inh: 18; CHT block: inactive; SUMO Mot1 rescue: 583*; NLRP3 yeast inh: 9; Yeast Mot1 SUMO: 0

Results for CCOc1cc(/C=N/NC(=O)CN2CCCCC2)ccc1OCc1ccc(Cl)cc1 ?
CHT PAM: inactive; A1 inh: 0; NALP1 yeast inh: 35; CHT block: inactive; SUMO Mot1 rescue: 15; NLRP3 yeast inh: 16

What do the screens show for `CCOc1ccc(OCCC(=O)OCC(=O)NC2CCCC2)cc1`?
A1 inh: 1; SUMO Mot1 rescue: 12; NLRP3 yeast inh: 16

What do the screens show for `Cc1ccc(S(=O)(=O)NCC(C)n2cncn2)cc1` (centres undefined)?
CHT PAM: inactive; A1 inh: 0; NALP1 yeast inh: 8; CHT block: inactive; SUMO Mot1 rescue: 533*; NLRP3 yeast inh: 5; Yeast Mot1 SUMO: 1

What do the screens show for `O=C(Nc1ncc([N+](=O)[O-])s1)c1ccc2c(c1)OCO2`?
CHT PAM: inactive; A1 inh: -7; NALP1 yeast inh: 2; CHT block: inactive; SUMO Mot1 rescue: -19; NLRP3 yeast inh: 39

Results for O=S(=O)(Cc1ccccc1)N1CCN(c2ccccc2)CC1 ?
CHT PAM: inactive; A1 inh: 0; NALP1 yeast inh: 7; CHT block: inactive; SUMO Mot1 rescue: 583*; Yeast Mot1 SUMO: 0

How did Cc1ccccc1OCC(=O)OCC(=O)Nc1cc(S(=O)(=O)N2CCCCC2)ccc1Cl do in these assays?
CHT PAM: inactive; A1 inh: 1; CHT block: inactive; SUMO Mot1 rescue: 2; NLRP3 yeast inh: 9

How did CCOc1ccc(S(=O)(=O)N2CCCCC2)cc1NS(=O)(=O)c1cccs1 do in these assays?
A1 inh: 0; SUMO Mot1 rescue: -1; NLRP3 yeast inh: 4

How did COc1cccc(NC(=O)N2CCc3ccccc3C2)c1 do in these assays?
CHT PAM: inactive; A1 inh: -8; NALP1 yeast inh: 14; CHT block: inactive; SUMO Mot1 rescue: -10; NLRP3 yeast inh: 17

How did COc1ccccc1C(=O)NCCNc1ccc([N+](=O)[O-])cc1Cl do in these assays?
CHT PAM: inactive; A1 inh: 0; NALP1 yeast inh: 7; CHT block: inactive; SUMO Mot1 rescue: 456*; NLRP3 yeast inh: 38; Yeast Mot1 SUMO: -1

What do the screens show for `Cc1nc(NC(=O)CSc2nc(N)cc(N)n2)sc1C`?
CHT PAM: inactive; A1 inh: 0; NALP1 yeast inh: 10; CHT block: inactive; SUMO Mot1 rescue: 661*; NLRP3 yeast inh: 10; Yeast Mot1 SUMO: 0

What do the screens show for `N=c1n(Cc2ccccc2)c2ccccc2n1CC(O)COc1ccc(Cl)cc1Cl` (centres undefined)?
NALP1 yeast inh: 12; NLRP3 yeast inh: 21

Results for Cc1ccc2nc(NC(=O)CNS(=O)(=O)c3ccc(Br)s3)sc2c1 ?
CHT PAM: inactive; A1 inh: 2; NALP1 yeast inh: 12; CHT block: inactive; SUMO Mot1 rescue: 520*; NLRP3 yeast inh: 28; Yeast Mot1 SUMO: 0
